# Source: PubChem (several laboratories)
# Sampled rows, rich in hits. Any-hit rate of the full collection: about 2.3%.
# BCLXL inh: blocks human Bcl-xL binding to Bim BH3 peptide | inhibition, % at 10.9 µM | Q07817 | 320,000 compounds, 0.7% hits | GST-Bcl-xL / FITC-Bim BH3 peptide fluorescence polarization;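 active = inhibition above the mean of all tested compounds plus 3 SD, cutoff set per campaign, cut at about 30% in these data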;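 note: inhibitors lower millipolarization by displacing the labeled peptide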
# Mcl-1 Bim block: human Bim-Mcl-1 interaction inhibition; 190,000 compounds, 0.1% hits; inhibition, % at 10 µM; Bead-based flow cytometry, Bim peptide-Mcl-1 binding; Q07820; in the data active = inhibition above about 40%
# Target sequence (Q07820 whole entry, looked up): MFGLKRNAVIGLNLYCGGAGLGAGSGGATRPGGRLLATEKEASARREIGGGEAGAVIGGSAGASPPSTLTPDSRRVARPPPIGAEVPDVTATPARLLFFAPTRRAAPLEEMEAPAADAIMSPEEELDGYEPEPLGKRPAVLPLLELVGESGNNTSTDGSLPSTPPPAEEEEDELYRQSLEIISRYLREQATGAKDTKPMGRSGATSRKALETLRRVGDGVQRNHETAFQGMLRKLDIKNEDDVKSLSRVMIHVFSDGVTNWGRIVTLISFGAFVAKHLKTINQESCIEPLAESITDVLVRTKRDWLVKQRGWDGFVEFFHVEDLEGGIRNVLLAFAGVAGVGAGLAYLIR
# MCL1-BIM inh: MCL1-BIM-BH3 interaction inhibition (human) | GST-MCL1 / FITC-Bim-BH3 fluorescence polarization | inhibition, % at 10.9 µM | 320,000 compounds, 0.68% hits | AID 2057;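 active = inhibition above the mean inhibition of all tested compounds plus 3 SD, set per campaign, cut at about 40% in these data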;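 note: higher means more loss of mP so more displacement of Bim peptide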
# Mcl1 Bid PPI: Mcl-1/Bid interaction inhibition; Q07820; TR-FRET Mcl-1/Bid-Dy647 peptide binding, 1536-well; inhibition, % at 21.7 µM; 220,000 compounds, 0.97% hits; AID 1021;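 active = compounds that cut the binding signal by more than half at the single screening dose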;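 note: His-tagged Mcl-1 with europium anti-His antibody binding Bid BH3 peptide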
# GLD-1 RNA inh: GLD-1-TGE RNA interaction inhibition (C. elegans). purified GLD-1 + fluorescein TGE RNA, fluorescence polarization. inhibition, % at 5.96 µM. Q17339. AID 2280. 320,000 compounds, 0.44% hits;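 active = percent inhibition above a per-plate cutoff, the plate mean of test compounds plus 3 SD, cut at about 30% in these data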
# Mcl1-Noxa inh: disrupts binding of human Mcl-1 to Noxa peptide; Q07820; TR-FRET Mcl-1/Noxa peptide binding, 2 h; inhibition, % at 21.7 µM; 220,000 compounds, 1.5% hits; AID 1022;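 active = compounds that cut the protein-peptide binding signal by more than 50% relative to plate controls in a single-dose test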;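 note: His-tagged Mcl-1 with rhodamine Noxa BH3 peptide and terbium anti-His antibody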
# Numbers stand for hits; i = inactive; nt = no result given.
SMILES,BCLXL inh,Mcl-1 Bim block,MCL1-BIM inh,Mcl1 Bid PPI,GLD-1 RNA inh,Mcl1-Noxa inh
Cc1ccc(CNC(=S)NCc2ccncc2)cc1,i,i,i,i,i,i
CC(=O)c1ccc(NC(=O)CC2Nc3cccc4cccc(c34)NC2=O)cc1 (stereo not drawn),i,i,i,i,i,83
COc1ccc(CC(NC(C)=O)C(=O)NC2CCN(C(=O)c3ccccc3F)CC2)cc1 (stereo not drawn),i,nt,i,nt,i,nt
CCOc1ccc(C(=O)Nc2nnn(CC)n2)cc1,i,62,i,i,i,i
CCc1cc(CN2CCOCC2)c(NC(=O)c2ccccc2)s1,i,i,i,i,i,i
Nc1cc(C(=O)OCC(=O)NCCCc2ccccc2)ccc1Cl,i,nt,i,nt,i,nt
N#C/C(=C\c1ccccc1[N+](=O)[O-])C(=O)NCc1ccccc1,33.9,nt,i,i,i,i
CCOC(=O)c1sc(NC(=O)CSc2nc(C)cc(C)c2C#N)c(C#N)c1C,i,i,i,66,i,i
Cc1cc(-c2nnc(SCC(=O)Nc3ccccc3C)n2N)n[nH]1,i,nt,i,nt,i,nt
COc1ccccc1N1CCN(C(=O)CCC(=O)N2CCN(c3ccccc3OC)CC2)CC1,i,nt,i,nt,i,nt
CCN(CC)CC(C)OC(=O)c1cc(OC)c(OC)c(OC)c1 (stereo not drawn),i,i,i,51,i,i
Cc1ccc(-n2nnnc2SCc2nc3sc(C)c(C)c3c(=O)[nH]2)cc1,i,i,i,i,i,i
CCOc1ccc(NC(=O)c2oc3ccccc3c2NC(=O)CC)cc1,i,i,i,78,i,i
Cn1cccc1-c1cc(C(=O)N/N=C/c2cccc(O)c2)[nH]n1,i,i,i,i,i,i
Cc1cccc(NC(=O)CSc2nnc(CNC(=O)c3ccco3)n2C)c1,i,nt,i,nt,i,nt
Brc1c(CSc2nc3ccccc3s2)nc2ncccn12,i,i,i,i,i,i
COc1ccc2[nH]c(=O)c(CN(C3CCCCC3)C(c3nnnn3Cc3ccco3)C(C)C)cc2c1 (stereo not drawn),i,i,i,i,i,57
O=C1Nc2ccccc2/C1=C\C(=O)c1ccccc1,i,nt,i,nt,i,nt
O=C(Nc1ccc(F)c(Cl)c1)c1ccc2c(=O)n3c(nc2c1)CCCCC3,i,61,i,i,i,i
S=C(NNc1ccnc2cc(Cl)ccc12)Nc1ccccc1Cl,i,i,i,i,i,61.6
O=C(C(NS(=O)(=O)c1cccs1)c1ccccc1)N1CCN(c2ccccc2)CC1 (stereo not drawn),31.0,i,i,i,i,i
CCCOC(=O)C1=C(C)N(C)C(=O)NC1c1cc2c(cc1[N+](=O)[O-])OCO2 (stereo not drawn),43,i,45,i,i,i
N#Cc1ccc(Cl)cc1NC(=O)COC(=O)c1cccc(S(=O)(=O)N2CCOCC2)c1,i,nt,i,nt,i,nt
C[C@@H]1O[C@@H](Oc2c(-c3ccc(O)c(O)c3)oc3cc(O)cc(O)c3c2=O)[C@H](O)[C@H](O)[C@H]1O,nt,nt,nt,nt,i,nt
O=C(CSc1ncccn1)Nc1cc(Cl)ccc1[N+](=O)[O-],i,i,i,i,i,i
SMILES,BCLXL inh,Mcl-1 Bim block,MCL1-BIM inh,Mcl1 Bid PPI,GLD-1 RNA inh,Mcl1-Noxa inh
Cc1ccccc1C(=O)Nc1cccc(-c2ccc3nncn3n2)c1,i,i,i,i,i,i
C/C=C\C=C/C(=O)Nc1cccc(C2=NOC3(C2)C[C@@H](C(N)=O)N(C(=O)c2ccccc2)C3)c1 (stereo partly drawn),i,nt,i,i,i,75
Cn1nc(SCC(=O)O)sc1=S,i,i,i,64,i,i
CCc1ccc(NC(=O)Cn2nc(C(F)(F)F)c3c2CCC3)cc1,i,i,i,54,i,i
COc1cc(C(=O)N/N=C\c2ccccc2)c([N+](=O)[O-])c(OC)c1OC,i,i,i,95.5,i,i
CCCCC1=CC2=CC(=O)C(C)(OC(=O)CC)C(=O)C2=CO1 (stereo not drawn),i,nt,i,nt,36.8,nt
COc1nccc(-c2ccc(F)cc2)c1C#N,i,i,i,i,i,i
CN(C)S(=O)(=O)c1ccc(NC(=O)CN2C(=O)NC3(CCCC3)C2=O)cc1,i,nt,i,nt,i,nt
CC1N(C)c2cc(NC(=O)c3ccco3)ccc2C1(C)C (stereo not drawn),i,i,i,i,36,i
CCc1nnc(NC(=O)CCC(=O)NC2CC2)s1,i,nt,i,nt,i,nt
